IL1B NFkB pot: enhances IL-1B driven NFkB nuclear translocation; HUVEC IL-1B NFkB p65 nuclear translocation imaging; activation, % at 2 µM; hit rate 0.3% among 94,000; AID 819;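 active = activation above 40%, about the mean plus 3 SD, also judged a hit on visual image review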;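 note: percent activation is computed from the nuclear over cytoplasmic p65 intensity ratio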
NFkB transloc inh: blocks IL-1B driven NFkB nuclear translocation in HUVEC cells; HUVEC IL-1B NFkB p65 nuclear translocation imaging; hit rate 0.43% among 94,000; AID 796; inhibition, % at 2 µM;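 active = inhibition above about 30% together with a positive call from visual inspection of the well image, limit read from the data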;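 note: nuclear over cytoplasmic p65 intensity ratio measured by imaging; 0% = IL-1B stimulated DMSO wells and 100% = unstimulated DMSO wells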
Cav3 T inh: human Cav3.2 channel inhibition, primary screen; AID 449739; B-score at 10 µM; Cav3.2-expressing cells, Fluo-4 calcium fluorescence FDSS; stronger effect = lower value; O95180; hit rate 4% among 100,000;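 active = single-dose well whose peak fluorescence ratio is a statistical outlier from its plate by either plate-standardised score or position-corrected B-score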
HUVEC tox IL1B: HUVEC cytotoxicity counter-screen, IL-1B stimulated. HUVEC cell count loss, Hoechst imaging. cell count reduction, % at 2 µM. hit rate 0.41% among 94,000;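 active = cell count reduction more than 3 SD above the screen-wide mean, cut at about 70% in these data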;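 note: normalized per plate to untreated control cells as the no-loss baseline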
Active calls of the source: *; ? = inconclusive; / = not tested or not shown. Sampled rows, rich in hits. Any-hit rate of the full collection: about 4.4%.

SMILES	IL1B NFkB pot	NFkB transloc inh	Cav3 T inh	HUVEC tox IL1B
COC(=O)c1ccc(NC(=S)N2CCN(Cc3ccccc3)CC2)cc1	25.8	-25.8	0.265	-0.4
O=C(CNC(=O)c1ccccc1F)OC(C(=O)Nc1cc(C(F)(F)F)ccc1Cl)c1ccccc1 (stereo not drawn)	29.8	-29.8	-5.42*	19.9
Cc1c(CNC(=O)c2cnn3c2NC(c2ccc(Br)cc2)CC3C(F)(F)F)cnn1C (stereo not drawn)	-9.5	9.5	-0.467	21.7
C[C@H]1CC[C@]2(O[C@H](CCO)C[C@@H](O)[C@@H]2O)O1	/	/	-0.473	/
C/C(=N/NC(=O)c1cc2ccccc2cc1O)C1C(=O)c2ccccc2C1=O	2.0	-2.0	-5.91*	-0.6
Cc1ccc(C)n1-n1c(C)nc2scc(-c3ccccc3)c2c1=O	1.3	-1.3	-6.86*	7.2
S=C(NN=C(C1CC1)C1CC1)Nc1ccccc1	-3.7	3.7	/	-23.3
CCCc1cc(C(=O)Cc2ccc(C(=O)OCC)o2)c(O)cc1O	-2.8	2.8	-4.13*	10.1
CCOC(=O)N1CCC(NC(=O)c2ccc3c(Cl)c4c(nc3c2)CCCC4)CC1	/	/	-3.12	/
COc1ccc(CCN2CC34C=CC(O3)C(C(=O)NCc3ccccc3Cl)C4C2=O)cc1OC (stereo not drawn)	6.7	-6.7	0.814	-28.5
CC1CCC(C(C)C)C(OC(=O)COC(=O)c2cccn2C)C1 (stereo not drawn)	-14.5	14.5	-4.3	-21.1
COc1cc(OC)c(NC(=O)CCc2ccccc2)cc1Cl	-11.8	11.8	-2.29	20.1
Cc1cc(C)c(OCCCCCNCCO)c(C)c1	41.7*	-41.7	1.98	-17.0
COC(=O)Cc1ccc(NC(=O)c2ccc(C(C)(C)C)cc2)cc1	11.2	-11.2	-5.17*	-69.7
O=C(N/N=C/c1ccncc1)c1ccccc1	-0.8	0.8	0.696	2.4
CCCCCCn1c2c(c(=N)c3c1CCC3)CCC2	8.3	-8.3	-1.51	2.3
COc1ccc(C2C3=C(CC(C)(C)CC3=O)Nc3c2c(=O)[nH]c(=O)n3Cc2ccccc2)cc1 (stereo not drawn)	101.7*	-101.7	0.421	2.2
O=C(/C=C/c1ccc2c(c1)OCO2)NCCSCc1ccc(Cl)cc1Cl	-10.9	10.9	-6.32*	1.6
COc1ccc(-n2c(-c3ccc(F)cc3)cnc2SCC(=O)NCc2ccco2)cc1	-5.2	5.3	-5.75*	-2.1
COc1ccc(C2CN=NC23CCCc2ccccc2C3=O)cc1 (stereo not drawn)	-45.9	?	-4.18*	-26.6
CCc1cccc(NC(=O)Cn2cccc2)c1	24.5	-24.5	0.131	26.8
CC(Sc1ccccc1)C(=O)Nc1ccccc1C(=O)N1CCOCC1 (stereo not drawn)	11.6	-11.6	0.846	8.4
O=C(c1ccccc1)N1CCN(c2ccccc2F)CC1	4.0	-4.0	-0.705	-4.9
Cc1cc(NC(=O)CCC(=O)N(CCc2ccccc2)C(C(=O)NC2CCCC2)c2ccco2)no1 (stereo not drawn)	21.2	-21.2	-3.66*	-145.0
CN(CC(=O)Nc1ccc(C#N)cc1)Cc1ccc(Cl)cc1Cl	38.5	-38.5	-4.2*	-17.3
SMILES	IL1B NFkB pot	NFkB transloc inh	Cav3 T inh	HUVEC tox IL1B
CCOC(=O)c1ccc(NS(=O)(=O)c2c(N)[nH]c(=O)[nH]c2=O)cc1	/	/	0.123	/
C/C(N)=C(/C#N)C(=O)CSc1nc(C2CCCCC2)n(-c2ccccc2)n1	/	/	-5.1*	/
CC(C)(C)c1ccc(C(=O)Nc2ccc(N3CCOCC3)cc2)cc1	0.9	-0.9	-0.425	11.7
O=C(NCc1cn2ccccc2n1)c1ccc(Br)o1	-31.6	31.6*	-0.0736	35.2
Cc1nc2c(-c3ccc(F)cc3)c(C)nn2c(C)c1CCC(=O)N1CCC(Cc2ccccc2)CC1	-14.0	14.0	-6.24*	9.3
CC1(C)CC[C@]2(CO)[C@@H](O)C[C@]3(C)C(=CCC4[C@@]5(C)CC[C@H](O)C(C)(C)C5CC[C@]43C)[C@@H]2C1 (stereo partly drawn)	/	/	1.74	/
COc1ccccc1NC(=O)c1nnn(Cc2ccccc2)c1NC(=O)C(F)(F)F	22.3	-22.3	-7.74*	5.1
Cc1onc(-c2ccccc2)c1C(=O)Nc1nnc(COc2ccc(Cl)cc2)s1	-6.5	6.5	/	-7.4
CCCOc1cccc(C(=O)Nc2cc(NC(=O)c3ccco3)ccc2OC)c1	18.6	-18.6	-6.4*	10.6
COc1cc(O)c(C(CCN2CCN(c3ccccc3)CC2)c2cc(OC)c(OC)c(OC)c2)c(OC)c1 (stereo not drawn)	/	/	-2.22	/
O=C(CSc1ncccc1C(=O)O)c1ccccc1	-1.1	1.1	-0.0255	-69.9
c1ccc(-c2csc(Nc3ccc4c(c3)OCCO4)n2)cc1	-44.1	44.1*	0.000988	-111.8
Nc1nc(CN2CCN(c3ccccc3F)CC2)nc(Nc2ccc3c(c2)OCCO3)n1	27.4	-27.4	0.132	30.2
CCOc1ccc(N(CC(=O)NC2CCCCC2)C(=O)CSc2nnc(COc3ccccc3)o2)cc1	27.3	-27.3	-4.34*	-40.1
Cc1n[nH]c(C)c1Sc1ccccc1N=Cc1cc(Cl)cc([N+](=O)[O-])c1O	-5.1	5.1	-6.89*	5.5
Cc1ccc(S(=O)(=O)N2CCN(Cc3cc(C(C)C)ccc3O)CC2)cc1	-12.4	12.4	-2.78	-1.8
O=C(Nc1ccccc1)c1ccc(N2CCN(c3ccccc3)CC2)c(S(=O)(=O)N2CCOCC2)c1	5.1	-5.1	-5.98*	2.9
CN(C1CCCCC1)S(=O)(=O)c1ccc(NC(=S)NC(=O)c2cccs2)cc1	-11.8	11.8	-5.75*	-5.3
C#CCn1c(=NC(=O)CSC(C)=O)sc2cc(F)ccc21	/	/	-3.38	/
O=C(CN(C(=O)C1CSC(=O)C1)c1ccccc1F)NCc1ccc2c(c1)OCO2 (stereo not drawn)	2.7	-2.7	-3.77*	-15.9
CC(=O)c1cc(F)c(N2CCN(C(=O)COc3ccc(F)cc3)CC2)cc1C	15.6	-15.6	0.246	83.3*
CC(NC(=O)c1ccccc1O)c1ccccc1 (stereo not drawn)	-5.5	5.5	0.00412	18.7
O=C(NCc1ccc(N2CCCC2=O)cc1)Nc1ccccc1	3.4	-3.4	1.38	-9.5
Cc1cccc(C)c1OCC(=O)N/N=C/c1ccc2c(c1)OCO2	-2.7	2.7	-1.35	0.0
Cc1ccc(OCc2nnc(SCC(=O)Nc3ccc4c(c3)OCCO4)n2Cc2ccco2)cc1	-19.8	19.8	-5.95*	-9.6
SMILES	IL1B NFkB pot	NFkB transloc inh	Cav3 T inh	HUVEC tox IL1B
Cc1nn(-c2ccc(Cl)cc2Cl)c(=O)c2ccccc12	-7.0	7.0	0.507	9.7
OC(CN1CCN(c2ccccc2)CC1)c1c[nH]c2ccccc12 (stereo not drawn)	-5.6	5.6	-0.948	-5.6
O=c1c2ccccc2c(-c2ccccc2)nn1-c1cc(Cl)ccc1[N+](=O)[O-]	-7.0	7.0	-6.92*	13.5
COc1ccccc1NC(=O)N1CCN(c2ccc(F)cc2)CC1	-3.5	3.5	1.26	38.0
O=C(Nc1ccc(Cl)cc1)[C@@H]1[C@@H]2C(=O)N(c3ccc(Cl)cc3Cl)C(=O)[C@@H]2[C@H]2C=CC=NN21	-3.0	3.0	-4.69*	-0.8
CCN(CC)c1cnn(C/C(=N\OC)c2ccc(Cl)cc2)c(=O)c1Br	2.7	-2.7	-5.07*	-8.8
CCOC(=O)N1CCC(NC(=O)C2CCN(C(=O)N3CC(C)Oc4ccccc43)CC2)CC1 (stereo not drawn)	8.8	-8.8	0.0275	-7.1

Assay outcomes deposited in PubChem BioAssay by several laboratories.
